Reference: PubChem BioAssay AID1628 (Sanford-Burnham Center for Chemical Genomics, 2009)
Screen size: about 190,000 compounds; about 930 (0.49%) were called active.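 The calls were made as follows: active = z-score of insulin promoter reporter brightness in nuclei below -3 at 5 µM, with at least 500 cells counted; inconclusive = wells with under 500 cells, flagged as toxic or sparse; inactive = the rest.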 The list shows a part of the results. Potency and affinity values are given separately.

Experiment: decrease of insulin promoter-GFP reporter – imaging, high-content screening, mouse beta cells (AID 1628)
Settings: MIN6 insulin promoter GFP reporter, at 5 µM, active compounds read low

SMILES | z-score
Cc1c(-c2cc(C(=O)O)on2)cnn1C | 1.94 (inactive)
O=C(COC(=O)c1ccco1)NCC1CCCO1 (centres undefined) | 3.04 (inactive)
N#Cc1c(NC(=O)CCCN2C(=O)c3ccccc3C2=O)oc(-c2ccccc2)c1-c1ccccc1 | -0.48 (inactive)
COc1ccc(Nc2ncnc3c2cnn3Cc2ccccc2)cc1OC | -4.71 (active)
COc1cc2c(cc1NC(=O)CN1CCN(S(=O)(=O)c3ccccc3F)CC1)oc1ccccc12 | 3.63 (inactive)
CCCNC(=O)Cn1c(-c2ccc(F)cc2)cc(C(=O)OCC)c1C | 0.89 (inactive)
O=[N+]([O-])c1ccc(/C=C/C2=NN(c3ccccc3)C(c3ccco3)C2)o1 (centres undefined) | 12.4 (inactive)
COc1cccc(C(=O)CN2C(=O)C(C)(C)Oc3ccc(C(=O)N4CCCCCC4)cc32)c1 | 3.58 (inactive)
O=c1oc2cc(O)ccc2cc1-c1nc2c(s1)CCc1ccccc1-2 | 13.6 (inactive)
CCOc1ccccc1C(=O)NCC(=O)O | 0.62 (inactive)
COc1ccc(C2C(C(=O)c3ccccc3)=C(C)Nc3nc4ccccc4n32)c(OC)c1 (centres undefined) | 3.79 (inactive)
Cc1nc([N+](=O)[O-])c(N2CCN(Cc3ccccc3)CC2)n1Cc1ccccc1 | -3.12 (active)
CC(=O)C(=Cc1cn(-c2ccccc2)nc1-c1ccccc1)C(C)=O | 3.2 (inactive)
OC(COc1cccc2ccccc12)CN1CCN(c2ccccc2Cl)CC1 (centres undefined) | 3.51 (inactive)
Cc1ccccc1C(=O)Nc1cccc(NC(=O)Cn2cnc3c(=O)n(C)c(=O)n(C)c32)c1 | -5.95 (active)
Cc1sc2ncnc(Sc3ccccc3C(=O)Nc3ccc(Br)cc3)c2c1C | -5.49 (active)
CCOc1ccc(CN(Cc2ccco2)C(c2cccs2)c2nnnn2C(C)(C)C)cc1 (centres undefined) | -3.47 (active)
COc1ccccc1OCc1nnc(SCC(=O)NCc2ccco2)n1-c1ccccc1 | 0.71 (inactive)
O=C(Nc1ccccc1)N1CCSc2ccccc21 | -3.05 (active)
CC(C)(C)c1cc(CCC(=O)NNC(=S)NC(=O)c2ccccc2)cc(C(C)(C)C)c1O | -4.33 (active)
Cc1noc(/C=C/c2ccc(-c3ccccc3Cl)o2)c1[N+](=O)[O-] | 8.03 (inactive)
CCOC(=O)C1C(=O)C=C(c2cccc(NS(C)(=O)=O)c2)CC1c1ccco1 (centres undefined) | -3.47 (active)
Cn1c(=O)n(Cc2ccccc2F)c(=O)c2c1nc1n2CCN1Cc1ccco1 | 2.8 (inactive)
COc1ccc(NC(=O)C/C(C)=N/NC(=O)C(=O)Nc2cccc(Cl)c2C)c(OC)c1 | 0.92 (inactive)

SMILES | z-score
CCOc1cc(NC(=O)c2ccco2)c(OCC)cc1NC(=O)c1cc(OC)c(OC)c(OC)c1 | -3.03 (active)
Cc1ccc(-c2csc(=Nc3cccnc3)n2CCCn2ccnc2)cc1C | -3.01 (active)
C/C(=N\S(=O)(=O)c1ccc(C)cc1)N1CCN(S(=O)(=O)c2ccccc2)C1 | 3.52 (inactive)
CC(=O)N1CCOCCOCCN(C(C)=O)CCOCC1 | 2.13 (inactive)
COC1=CCC2([N+](=O)[O-])CN(CCO)CC1([N+](=O)[O-])C2 (centres undefined) | 3.03 (inactive)
COc1cc(OC)c2c(-c3ccccc3)cc(=O)oc2c1 | -1.04 (inactive)
COc1cccc(C2C3CN(C)CC=C3C(C#N)=C(N)C2(C#N)C#N)c1OC (centres undefined) | 13.7 (inactive)
CC(C)(C)c1nc2ccccc2c2nnc(SCC(=O)NCc3ccco3)n12 | 1.35 (inactive)
Nc1ccc(C(=O)N/N=C/c2sc(N3CCOCC3)nc2-c2ccccc2)cc1 | -4.08 (active)
C=CCn1c(SCC(=O)Nc2cc3oc4ccccc4c3cc2OC)nnc1-c1cnccn1 | -3.06 (active)
O=[N+]([O-])c1ccc(N(c2ccccc2)c2ccccc2)cc1 | 3.11 (inactive)
N#C/C(=C/c1ccc(N2CCCCC2)o1)C(=O)Nc1ccc(Cl)cc1 | 17.2 (inactive)
CCN(CC)c1ccc2cc(C#N)c(=O)oc2c1 | 4.24 (inactive)
COc1ccc2nc(SCC(C)=O)c(C#N)cc2c1 | 8.23 (inactive)
COC(=O)c1cccc(N2C(=O)c3cccnc3C2=O)c1 | 0.1 (inactive)
CC(C)NC(=O)N1CCN(c2ccncc2S(=O)(=O)N2CCOCC2)CC1 | 5.83 (inactive)
N#C/C(=C\c1ccc(N2CCOCC2)o1)c1ccccc1 | 4.39 (inactive)
COc1ccc(C2C(C(=O)N3CCOCC3)CCC(=O)N2c2ccc(OC)cc2)cc1 (centres undefined) | 3.73 (inactive)
CC(C)NC(=O)NC(=O)COC(=O)c1cccc(S(=O)(=O)N2CCCCC2)c1 | 4.62 (inactive)
COc1ccccc1NS(=O)(=O)c1cc([N+](=O)[O-])ccc1N/N=C/c1sc(N2CCOCC2)nc1-c1ccccc1 | 4.89 (inactive)
CS(=O)c1nc(-c2ccc(Br)cc2)cc(-c2ccccc2)c1C#N (centres undefined) | -4.24 (active)
COc1ccc(NC(=O)C(=O)NCc2ccncc2)c(OC)c1 | -4.99 (active)
COc1ccc(-c2n(Cc3ccccc3)c3ccccc3[n+]2Cc2ccccc2)cc1 | -8.43 (active)
CCOc1ccc(C2C(C(=O)O)c3ccccc3C(=O)N2CCN2CCOCC2)cc1 (centres undefined) | 4.94 (inactive)

SMILES | z-score
COc1ccc(C2=CC(c3ccc(OC)c(OC)c3)n3nnnc3N2)c(OC)c1 (centres undefined) | -3.02 (active)
Cc1noc(C)c1S(=O)(=O)N1CCC(C(=O)N2CCN(C3CCCC3)CC2)CC1 | 3.05 (inactive)
Cc1cc(N2C(=O)c3ccccc3C2=O)n(C)n1 | 3.77 (inactive)
CCCCSc1cc(C)nc2ncnn12 | 0.8 (inactive)
CC(C)Sc1nc(SCC(=O)NCc2ccco2)c2c3c(sc2n1)COC(C)(C)C3 | -3.28 (active)
O=[N+]([O-])c1ccc(N2N=C(c3ccco3)CC2c2ccccc2)cc1 (centres undefined) | 3.05 (inactive)
O=C(Nc1ccc(C2CCCCC2)cc1)C1CCCN(c2ncccn2)C1 (centres undefined) | 3.77 (inactive)
COc1ccc(NC(=O)CCN2CCCC(C)C2)cc1 (centres undefined) | 1 (inactive)
CCOc1cccc(NC(=O)Cc2cccs2)c1 | -3.39 (active)
COc1cc([C@@H]2[C@H]3CNCC=C3C(C#N)=C(N)C2(C#N)C#N)ccc1OC(C)C | 3.59 (inactive)
O=c1c(Cl)c2oc3ccccc3nc-2c2ccccc12 | 6.06 (inactive)
O=C(CSc1nc2[nH]ncc2c(=O)n1-c1ccccc1)NCCc1ccccc1 | 2.5 (inactive)
Cn1cnc2c(NCc3ccco3)ncnc21 | -0.11 (inactive)
Cc1noc(C)c1CSCC(=O)N1CCN(c2ccc(F)cc2)CC1 | -3.68 (active)
Clc1ccc2oc(-c3cccnc3NCc3ccccc3)nc2c1 | -3.89 (active)
COc1ccc(C2C(=O)c3ccccc3C2=O)cc1OC | 3.02 (inactive)
CCN1CC=C2C(C#N)=C(N)C(C#N)(C#N)[C@H](c3cccc(OC)c3OC)[C@H]2C1 | 11.6 (inactive)
CCCS(=O)(=O)NCCc1cc2ccc(C)cc2[nH]c1=O | 0.95 (inactive)
CC1=NN(c2ccccc2)C(=O)C1/C=C1\NC(=S)NC1=O (centres undefined) | 3.53 (inactive)
Cc1ccccc1NCC(=O)N/N=C/c1c[nH]c2ccccc12 | 4.05 (inactive)
Cc1ccc2[nH]c3c(c2c1)CN(C(=O)CN1CCN(Cc2ccc4c(c2)OCO4)CC1)CC3 | -3.96 (active)
O=C1/C(=C/c2ccc(N3CCCC3)cc2)NC(=S)N1C1CC1 | 12.6 (inactive)
O=[N+]([O-])c1ccc2c(c1)C(N1CCOCC1)/C(=C/COc1ccc3ccccc3c1Br)O2 (centres undefined) | -5.36 (active)
Cc1ccc2nc(C(Cl)(Cl)Cl)nc(N/N=C/c3ccncc3)c2c1 | 2.39 (inactive)

SMILES | z-score
COc1ccc(OC)c(C2=Nn3c(nnc3C3CCCCC3)SC2)c1 | -6.49 (active)
Cc1c(C(=O)NCc2cccnc2)oc2ccc(S(=O)(=O)N3CCCCCC3)cc12 | -5.16 (active)
Cc1csc(NC(=O)CN(C)S(=O)(=O)c2cccc3cccnc23)n1 | 3.05 (inactive)
COc1ccc(Cl)cc1NC(=O)CN(C)C(=O)COc1ccccc1F | 4.38 (inactive)
COc1ccc(S(=O)(=O)NCc2ccncc2)cc1OC | -3.36 (active)
O=C(COC(=O)Cn1cnc2ccccc2c1=O)Nc1cc(Cl)ccc1[N+](=O)[O-] | -4.27 (active)
CCN(Cc1ccccc1)C(c1cccs1)c1nnnn1C1CCCCC1 (centres undefined) | -3 (active)
COc1cc(N=Nc2cccc(S(N)(=O)=O)c2)c2ccccc2c1N | 5.92 (inactive)
CCCOC(=O)c1ccc(NC(=O)c2cc(OC)c(OC)c(OC)c2Br)cc1 | -3.3 (active)
CC(=O)Oc1ccc2c(c1)Oc1cc(OC(C)=O)ccc1C21OC(=O)c2ccccc21 | 15.3 (inactive)
Nc1c(C(=O)Nc2nc3ccccc3s2)sc2nc(-c3cccs3)ccc12 | 5.64 (inactive)
CCN(CC)c1ccc(/C=C/c2cc(-c3ccccc3)c3ccccc3n2)cc1 | 15.3 (inactive)
COC(=O)CN(C(=O)CSc1nnc(-c2cccc(OC)c2)o1)c1ccc(OC)cc1 | -0.85 (inactive)
COc1ccc(CNc2cc(NCCCO)c([N+](=O)[O-])c3nonc23)cc1 | 2.28 (inactive)
CCO[C@@H]1OC(C(=O)Nc2ccccc2)=C[C@H](c2ccc(C(F)(F)F)cc2)[C@H]1CCCO | -3.04 (active)
CCOC(=O)c1ccc2[nH]c3ccccc3c2c1 | -0.27 (inactive)
COc1ccc(NC(=O)CCC(=O)OCc2ccc(Br)cc2)cc1 | -5.13 (active)
CCOC(=O)COc1cccc2c(=O)n(CC(=O)NCCc3ccc(OC)c(OC)c3)ccc12 | 3.56 (inactive)
O=C(Nc1ccccc1)Nc1ccc(-n2ccc(C(F)(F)F)n2)cc1 | -3.4 (active)
O=C(NN=C1CCN(Cc2ccccc2)CC1)c1cccc(S(=O)(=O)Nc2ccccc2Cl)c1 | 3.03 (inactive)
CCNC(=S)N/N=C/c1ccc(-c2ccccc2)o1 | -3.35 (active)
COc1ccccc1N/C(N)=N/c1nc(C(F)(F)F)cc(=O)[nH]1 | 3.34 (inactive)
